# Experimental data as given in PubChem BioAssay (EPA / NIEHS).
# Records with an inconclusive call do not appear. The source made the active and inactive calls. Rule for the calls: active = hit-call score of the fitted dose curve at least 0.9, where 1 is the maximum; inconclusive = response in the unintended direction; inactive = score below 0.9.
# What was measured:
# [1] = target: rat Constitutive Nitric Oxide Synthase (CNOS), Nos1 (gene 24598) (UniProt P29476); assay: NVS_ENZ_rCNOS: NovaScreen (NVS) Enzymatic Assay for rat Constitutive Nitric Oxide Synthase (CNOS) (AID 2283236)
# Method in brief: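 Enzyme activity in rat brain membrane preparation, read 1 h after dosing by filter-based radiometric scintillation counting. Primary screen in duplicate at 25 uM; actives (e.g., ≥30% inhibition) then run in concentration-response up to 50 uM.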
# [2] = NVS_GPCR_bNPY_NonSelective: NovaScreen (NVS) G Protein-Coupled Receptor Assay for bovine Neuropeptide Y (NPY) Receptor, Non-selective Binding (AID 2283245)
# Method in brief: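 Bovine hippocampal membranes incubated 1 hour with radioligand and test chemical. Bound ligand measured by filter-based scintillation counting. Single-concentration screen at 25 uM in duplicate, then concentration-response up to 50 uM.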
# [3] = target: human Sirtuin 2 (SIRT2), SIRT2 (gene 22933) (UniProt Q8IXJ6); assay: NVS_ENZ_hSIRT2: NovaScreen (NVS) Enzymatic Assay for human Sirtuin 2 (SIRT2) (AID 2283217)
# Sequence of human Sirtuin 2 (SIRT2), SIRT2 (gene 22933) (Q8IXJ6 whole entry, looked up): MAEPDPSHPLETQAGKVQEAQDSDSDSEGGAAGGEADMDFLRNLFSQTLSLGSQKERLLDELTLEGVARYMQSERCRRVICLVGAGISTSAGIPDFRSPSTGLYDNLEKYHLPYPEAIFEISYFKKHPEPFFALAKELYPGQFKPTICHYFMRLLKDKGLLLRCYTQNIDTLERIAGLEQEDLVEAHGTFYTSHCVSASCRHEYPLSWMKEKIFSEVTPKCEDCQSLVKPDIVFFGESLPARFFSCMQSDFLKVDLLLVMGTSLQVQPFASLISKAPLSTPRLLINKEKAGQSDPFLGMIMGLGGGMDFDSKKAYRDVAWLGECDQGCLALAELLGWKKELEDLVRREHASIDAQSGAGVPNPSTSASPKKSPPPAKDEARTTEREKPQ
# Method in brief: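 Cell-free recombinant human SIRT2, fluorescent substrate with product separated by electrophoretic mobility shift, 1 hr. Screened in duplicate at 25 uM; hits rerun singly in concentration-response up to 50 uM, relative to DMSO.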
# [4] = target: rabbit Imidazoline 2 Central (I2C), CKB (gene 100009085) (UniProt P00567); assay: NVS_ENZ_rabI2C: NovaScreen (NVS) Enzymatic Assay for rabbit Imidazoline 2 Central (I2C) (AID 2283228)
# Method in brief: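 Rabbit brain membranes, cell-free; readout by filter-based scintillation counting 1.5 hours after dosing, loss of signal vs DMSO. Initial duplicate test at 25 uM, then concentration-response with 50 uM top concentration.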
# [5] = target: human Rho Associated Coiled-coil Containing Protein Kinase 1 (ROCK1), ROCK1 (gene 6093) (UniProt Q13464); assay: NVS_ENZ_hROCK1: NovaScreen (NVS) Enzymatic Assay for human Rho Associated Coiled-coil Containing Protein Kinase 1 (ROCK1) (AID 2283214)
# Sequence of human Rho Associated Coiled-coil Containing Protein Kinase 1 (ROCK1), ROCK1 (gene 6093) (Q13464 whole entry, looked up): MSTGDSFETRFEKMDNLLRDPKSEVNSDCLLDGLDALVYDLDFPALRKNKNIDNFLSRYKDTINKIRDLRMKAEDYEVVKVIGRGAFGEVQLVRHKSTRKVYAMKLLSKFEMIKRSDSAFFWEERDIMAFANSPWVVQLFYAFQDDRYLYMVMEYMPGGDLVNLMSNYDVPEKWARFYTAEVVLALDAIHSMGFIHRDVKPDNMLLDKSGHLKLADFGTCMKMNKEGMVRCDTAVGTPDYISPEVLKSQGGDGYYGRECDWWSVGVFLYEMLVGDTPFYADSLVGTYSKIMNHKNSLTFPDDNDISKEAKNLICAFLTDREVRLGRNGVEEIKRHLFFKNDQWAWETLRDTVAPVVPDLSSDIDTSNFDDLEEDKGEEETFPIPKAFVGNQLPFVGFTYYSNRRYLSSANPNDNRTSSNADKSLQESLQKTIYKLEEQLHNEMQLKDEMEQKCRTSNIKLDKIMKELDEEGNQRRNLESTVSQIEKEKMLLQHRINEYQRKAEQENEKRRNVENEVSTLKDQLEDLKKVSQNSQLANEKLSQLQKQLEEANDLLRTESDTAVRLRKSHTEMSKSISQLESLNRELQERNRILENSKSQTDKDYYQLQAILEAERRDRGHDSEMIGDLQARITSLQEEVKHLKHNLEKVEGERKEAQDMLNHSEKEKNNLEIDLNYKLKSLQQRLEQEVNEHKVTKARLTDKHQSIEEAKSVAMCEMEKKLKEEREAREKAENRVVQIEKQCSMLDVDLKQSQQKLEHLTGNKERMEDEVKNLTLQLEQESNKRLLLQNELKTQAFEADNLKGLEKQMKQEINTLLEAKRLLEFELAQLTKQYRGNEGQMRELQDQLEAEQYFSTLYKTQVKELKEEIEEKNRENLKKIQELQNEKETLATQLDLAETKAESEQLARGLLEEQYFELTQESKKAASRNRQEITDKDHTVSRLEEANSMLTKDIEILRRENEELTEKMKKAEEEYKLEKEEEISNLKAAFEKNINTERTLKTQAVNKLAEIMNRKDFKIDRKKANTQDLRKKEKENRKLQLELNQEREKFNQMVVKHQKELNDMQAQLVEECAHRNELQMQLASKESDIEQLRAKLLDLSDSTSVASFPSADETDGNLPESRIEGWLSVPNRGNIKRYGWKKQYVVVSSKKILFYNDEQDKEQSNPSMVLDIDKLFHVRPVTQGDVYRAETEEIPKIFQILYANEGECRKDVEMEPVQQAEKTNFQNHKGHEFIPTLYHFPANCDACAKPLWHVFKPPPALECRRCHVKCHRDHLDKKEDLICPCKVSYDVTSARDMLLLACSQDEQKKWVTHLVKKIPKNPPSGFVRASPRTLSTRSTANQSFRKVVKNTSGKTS
# Method in brief: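 Cell-free recombinant human ROCK1 activity assay; fluorescent substrate and product separated by electrophoretic mobility shift, read 1 h after dosing. Screened in duplicate at 25 uM; loss of signal versus DMSO baseline scored as inhibition.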
# [6] = target: human Protein Tyrosine Phosphatase Receptor Type M (PTPRM), PTPRM (gene 5797) (UniProt P28827); assay: NVS_ENZ_hPTPRM: NovaScreen (NVS) Enzymatic Assay for human Protein Tyrosine Phosphatase Receptor Type M (PTPRM) (AID 2283215)
# Sequence of human Protein Tyrosine Phosphatase Receptor Type M (PTPRM), PTPRM (gene 5797) (P28827 whole entry, looked up): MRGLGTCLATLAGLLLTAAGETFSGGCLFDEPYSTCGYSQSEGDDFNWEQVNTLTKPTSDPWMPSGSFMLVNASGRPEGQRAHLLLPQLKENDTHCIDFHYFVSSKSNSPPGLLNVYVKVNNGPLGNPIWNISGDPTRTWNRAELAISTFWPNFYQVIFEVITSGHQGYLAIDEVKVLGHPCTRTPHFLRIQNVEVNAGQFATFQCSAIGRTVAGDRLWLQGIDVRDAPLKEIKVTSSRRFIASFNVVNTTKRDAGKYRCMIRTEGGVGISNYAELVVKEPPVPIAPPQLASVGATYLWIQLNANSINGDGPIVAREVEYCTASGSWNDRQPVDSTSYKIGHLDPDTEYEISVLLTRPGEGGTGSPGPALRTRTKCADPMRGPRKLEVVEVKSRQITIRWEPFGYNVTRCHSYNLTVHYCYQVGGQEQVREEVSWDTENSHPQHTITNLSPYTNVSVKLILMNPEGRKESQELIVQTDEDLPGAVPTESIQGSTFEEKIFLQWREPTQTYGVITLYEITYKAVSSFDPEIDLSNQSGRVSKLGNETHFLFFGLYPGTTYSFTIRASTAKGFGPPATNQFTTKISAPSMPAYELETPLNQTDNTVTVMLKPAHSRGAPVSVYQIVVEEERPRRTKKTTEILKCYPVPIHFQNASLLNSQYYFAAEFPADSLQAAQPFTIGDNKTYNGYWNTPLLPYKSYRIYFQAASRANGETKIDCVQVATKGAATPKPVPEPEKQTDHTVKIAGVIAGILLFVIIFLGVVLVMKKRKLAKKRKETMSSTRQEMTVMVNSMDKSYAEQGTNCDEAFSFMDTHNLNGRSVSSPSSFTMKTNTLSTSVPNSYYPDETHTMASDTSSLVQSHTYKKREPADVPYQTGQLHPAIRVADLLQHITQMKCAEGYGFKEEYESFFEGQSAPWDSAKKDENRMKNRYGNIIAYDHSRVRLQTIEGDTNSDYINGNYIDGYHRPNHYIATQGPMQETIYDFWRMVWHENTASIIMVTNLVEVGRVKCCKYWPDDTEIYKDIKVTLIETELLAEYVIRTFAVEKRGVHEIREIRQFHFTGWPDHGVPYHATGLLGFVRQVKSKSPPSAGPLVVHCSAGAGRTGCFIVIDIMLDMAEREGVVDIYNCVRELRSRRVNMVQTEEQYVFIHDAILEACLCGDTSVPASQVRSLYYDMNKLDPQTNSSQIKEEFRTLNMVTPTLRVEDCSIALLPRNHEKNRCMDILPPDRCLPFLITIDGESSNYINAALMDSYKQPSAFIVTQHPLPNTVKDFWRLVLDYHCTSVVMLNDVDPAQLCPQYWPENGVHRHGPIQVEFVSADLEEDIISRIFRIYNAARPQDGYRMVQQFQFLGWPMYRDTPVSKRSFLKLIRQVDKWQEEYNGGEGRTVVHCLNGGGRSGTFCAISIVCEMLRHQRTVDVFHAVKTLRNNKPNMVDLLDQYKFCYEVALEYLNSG
# Method in brief: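 Cell-free recombinant PTPRM with fluorogenic substrate; product separated from substrate by electrophoretic mobility shift and read by fluorescence, 1.33 h after dosing. Primary screen single concentration (25 uM) in duplicate; actives retested in concentration series; loss of signal versus DMSO.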
# [7] = target: human Sirtuin 1 (SIRT1), SIRT1 (gene 23411) (UniProt Q96EB6); assay: NVS_ENZ_hSIRT1: NovaScreen (NVS) Enzymatic Assay for human Sirtuin 1 (SIRT1) (AID 2283219)
# Method in brief: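 Cell-free recombinant SIRT1 with a fluorescent substrate; substrate and product separated by electrophoretic mobility shift and read by fluorescence intensity, 1 h after dosing. Primary screen at 25 uM in duplicate; hits re-run in concentration-response up to 50 uM, relative to DMSO.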
# [8] = target: human Tropomyosin Receptor Kinase A (TRKA), NTRK1 (gene 4914) (UniProt P04629); assay: NVS_ENZ_hTrkA: NovaScreen (NVS) Enzymatic Assay for human Tropomyosin Receptor Kinase A (TRKA) (AID 2283224)
# Sequence of human Tropomyosin Receptor Kinase A (TRKA), NTRK1 (gene 4914) (P04629 whole entry, looked up): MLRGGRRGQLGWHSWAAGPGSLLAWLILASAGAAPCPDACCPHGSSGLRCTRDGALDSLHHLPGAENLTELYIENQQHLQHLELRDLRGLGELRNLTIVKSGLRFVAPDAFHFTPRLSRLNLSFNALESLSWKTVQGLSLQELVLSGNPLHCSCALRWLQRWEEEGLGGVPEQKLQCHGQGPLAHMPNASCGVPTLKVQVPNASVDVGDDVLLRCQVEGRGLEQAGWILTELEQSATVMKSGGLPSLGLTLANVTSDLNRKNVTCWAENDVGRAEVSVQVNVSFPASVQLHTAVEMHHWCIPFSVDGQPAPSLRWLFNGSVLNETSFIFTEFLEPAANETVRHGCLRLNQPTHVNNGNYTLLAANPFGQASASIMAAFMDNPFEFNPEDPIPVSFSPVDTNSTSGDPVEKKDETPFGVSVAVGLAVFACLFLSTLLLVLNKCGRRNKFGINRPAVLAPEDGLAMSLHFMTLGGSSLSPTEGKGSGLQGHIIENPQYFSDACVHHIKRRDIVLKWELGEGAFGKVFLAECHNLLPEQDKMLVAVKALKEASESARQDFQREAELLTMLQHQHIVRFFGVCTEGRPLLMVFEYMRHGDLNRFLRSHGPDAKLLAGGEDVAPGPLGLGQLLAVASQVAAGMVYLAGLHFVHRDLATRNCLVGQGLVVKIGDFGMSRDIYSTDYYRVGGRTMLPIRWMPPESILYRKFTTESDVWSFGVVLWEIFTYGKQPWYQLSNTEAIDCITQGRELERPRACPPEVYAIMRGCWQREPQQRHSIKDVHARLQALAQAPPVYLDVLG
# Method in brief: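 Recombinant human TrkA activity read after 1 h by fluorescence with electrophoretic mobility shift separating substrate and product. Primary screen in duplicate at 25 uM; actives were rerun in concentration-response up to 50 uM. Loss of signal versus DMSO.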
# [9] = target: human SRC Proto-Oncogene, Non-receptor Tyrosine Kinase (SRC), SRC (gene 6714) (UniProt P12931); assay: NVS_ENZ_hSRC: NovaScreen (NVS) Enzymatic Assay for human SRC Proto-Oncogene, Non-receptor Tyrosine Kinase (SRC) (AID 2283223)
# Method in brief: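 Cell-free kinase activity assay with fluorescent substrate, product separated by electrophoretic mobility shift, read 1 h after dosing. Duplicate single point at 25 uM, then concentration-response up to 50 uM; loss of signal versus DMSO.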
# [10] = target: human Vascular Endothelial Growth Factor Receptor 1 (VEGFR1), FLT1 (gene 2321) (UniProt P17948); assay: NVS_ENZ_hVEGFR1: NovaScreen (NVS) Enzymatic Assay for human Vascular Endothelial Growth Factor Receptor 1 (VEGFR1) (AID 2283226)
# Method in brief: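 Cell-free assay of recombinant human VEGFR1 kinase with substrate, measured 1 h after dosing; fluorescence with electrophoretic mobility-shift separation of substrate and product, referenced to DMSO; primary screen at 25 uM in duplicate, actives then run in concentration series.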
# [11] = target: human Vascular Endothelial Growth Factor Receptor 2 (VEGFR2), KDR (gene 3791) (UniProt P35968); assay: NVS_ENZ_hVEGFR2: NovaScreen (NVS) Enzymatic Assay for human Vascular Endothelial Growth Factor Receptor 2 (VEGFR2) (AID 2283230)
# Method in brief: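 Cell-free recombinant VEGFR2 kinase, fluorescent substrate with electrophoretic mobility-shift separation; read 1 h after dosing. Screened at 25 uM in duplicate, hits to concentration-response up to 50 uM; loss-of-signal versus DMSO.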
# [12] = target: Adenosine receptor A1 (Bos taurus) (UniProt P28190); assay: NVS_GPCR_bAdoR_NonSelective: NovaScreen (NVS) G Protein-Coupled Receptor Assay for bovine Adenosine Receptor (AdoR), Non-selective Binding (AID 2283244)
# Sequence of Adenosine receptor A1 (Bos taurus) (P28190 whole entry, looked up): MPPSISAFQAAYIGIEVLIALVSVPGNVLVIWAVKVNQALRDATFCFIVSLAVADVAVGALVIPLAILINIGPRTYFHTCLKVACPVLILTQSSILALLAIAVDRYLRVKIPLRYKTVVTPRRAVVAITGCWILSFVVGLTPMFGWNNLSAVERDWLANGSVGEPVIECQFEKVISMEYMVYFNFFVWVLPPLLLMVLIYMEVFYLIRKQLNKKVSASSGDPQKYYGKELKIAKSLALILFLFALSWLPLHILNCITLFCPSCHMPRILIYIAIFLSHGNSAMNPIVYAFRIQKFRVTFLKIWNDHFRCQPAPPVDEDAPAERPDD
# Method in brief: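 Bovine striatal membranes, radioligand displacement binding, 1 h after dosing, filter-based scintillation counting. Screened in duplicate at 25 uM, then concentration-response up to 50 uM; loss of specific binding relative to DMSO.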
# [13] = target: human Vascular Endothelial Growth Factor Receptor 3 (VEGFR3), FLT4 (gene 2324) (UniProt P35916); assay: NVS_ENZ_hVEGFR3: NovaScreen (NVS) Enzymatic Assay for human Vascular Endothelial Growth Factor Receptor 3 (VEGFR3) (AID 2283229)
# Method in brief: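 Cell-free recombinant VEGFR3 kinase reaction with fluorescent substrate, read 1 h after dosing by electrophoretic mobility shift separation of substrate and product. Single-concentration duplicate screen at 25 uM, then concentration-response up to 50 uM; loss of activity versus DMSO.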
# [14] = target: sheep Cyclooxygenase-2 (Cox2), PTGS2 (gene 443460) (UniProt P79208); assay: NVS_ENZ_oCOX2: NovaScreen (NVS) Enzymatic Assay for sheep Cyclooxygenase-2 (Cox2) (AID 2283231)
# Method in brief: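 Enzyme extracted from ovine placenta tested cell-free; activity read colorimetrically by absorbance 0.66 hour after dosing. Primary screen in duplicate at 25 uM; hits rerun as concentration series to 50 uM, loss of signal versus DMSO baseline.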
# [15] = target: sheep Cyclooxygenase-1 (Cox1), PTGS1 (gene 443551) (UniProt P05979); assay: NVS_ENZ_oCOX1: NovaScreen (NVS) Enzymatic Assay for sheep Cyclooxygenase-1 (Cox1) (AID 2283239);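 note: actives reduce cyclooxygenase activity so potencies are for inhibitors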
# Sequence of sheep Cyclooxygenase-1 (Cox1), PTGS1 (gene 443551) (P05979 whole entry, looked up): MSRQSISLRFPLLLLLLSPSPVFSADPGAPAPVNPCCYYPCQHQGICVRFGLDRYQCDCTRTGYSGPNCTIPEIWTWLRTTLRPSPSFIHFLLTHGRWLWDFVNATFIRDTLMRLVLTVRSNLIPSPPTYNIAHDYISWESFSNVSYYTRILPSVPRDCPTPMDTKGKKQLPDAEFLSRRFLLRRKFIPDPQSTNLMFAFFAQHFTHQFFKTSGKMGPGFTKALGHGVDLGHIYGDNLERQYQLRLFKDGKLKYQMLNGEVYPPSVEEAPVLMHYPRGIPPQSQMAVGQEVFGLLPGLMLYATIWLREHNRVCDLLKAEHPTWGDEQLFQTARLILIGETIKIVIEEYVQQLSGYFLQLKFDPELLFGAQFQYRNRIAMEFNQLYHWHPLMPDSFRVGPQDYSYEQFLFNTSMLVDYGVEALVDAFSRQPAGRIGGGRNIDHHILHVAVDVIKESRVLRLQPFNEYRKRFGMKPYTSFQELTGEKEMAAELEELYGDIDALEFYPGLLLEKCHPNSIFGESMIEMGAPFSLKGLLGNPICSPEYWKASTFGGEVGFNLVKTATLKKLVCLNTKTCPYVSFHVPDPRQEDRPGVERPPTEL
# Method in brief: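 Absorbance read-out of cyclooxygenase activity in a cell-free preparation from sheep seminal vesicles, taken 0.66 hour after dosing. Initial testing was in duplicate at 25 uM, and confirmatory testing was run in concentration series.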
# [16] = target: bovine Dopamine Receptor (DR), Non-selective Binding, DRD1 (gene 281125) (UniProt Q95136); assay: NVS_GPCR_bDR_NonSelective: NovaScreen (NVS) G Protein-Coupled Receptor Assay for bovine Dopamine Receptor (DR), Non-selective Binding (AID 2283241)
# Method in brief: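 Bovine striatal membranes; radioligand displacement read by filtration and scintillation counting 1 h after dosing, loss of signal vs DMSO. Screened in duplicate at 25 uM, then concentration-response for hits.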
# [17] = system: bovine Histamine 1 Receptor (H1), gene 281231; assay: NVS_GPCR_bH1: NovaScreen (NVS) G Protein-Coupled Receptor Assay for bovine Histamine 1 Receptor (H1) (AID 2283246)
# Method in brief: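 Radioligand displacement on bovine cerebellar membranes, 1 h after dosing, filter-based scintillation read-out; loss of signal vs DMSO. Duplicate single-concentration screen at 25 uM, then concentration-response up to 50 uM for hits.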
# [18] = system: guinea pig Leukotriene B4 Receptor (LTB4), gene 100379538; assay: NVS_GPCR_gLTB4: NovaScreen (NVS) G Protein-Coupled Receptor Assay for guinea pig Leukotriene B4 Receptor (LTB4) (AID 2283247)
# Method in brief: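 Radioligand displacement on guinea pig spleen membranes, filter-based scintillation counting 2 h after dosing. Primary duplicate single point at 25 uM; hits over threshold (e.g. 30% inhibition) run in concentration-response up to 50 uM, DMSO baseline.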
compound,measurement,setting,value
CCOC(=O)C(C)Oc1ccc(Oc2nc3ccc(Cl)cc3o2)cc1 (stereo not drawn),outcome,[1],inactive
CC(C)(C)[C@@H](O)[C@@H](Cc1ccc(Cl)cc1)n1cncn1,AC50,[2],46.6 µM (active)
C=CCOC(Cn1ccnc1)c1ccc(Cl)cc1Cl (stereo not drawn),AC50,[3],15.1 µM (active)
same,AC50,[4],25 µM (active)
CSC(=O)c1cccc2nnsc12,outcome,[5],inactive
CC1(C)C(C=C(Cl)Cl)C1C(=O)OCc1cccc(Oc2ccccc2)c1 (stereo not drawn),outcome,[3],inactive
CCCCC(CC)COC(=O)c1ccccc1C(=O)O (stereo not drawn),outcome,[1],inactive
CC(C)CCCCCCc1ccc(O)cc1,outcome,[5],inactive
same,outcome,[6],inactive
same,outcome,[7],inactive
same,outcome,[8],inactive
O=C(c1ccc(O)cc1O)c1ccc(O)cc1O,AC50,[9],15 µM (active)
same,AC50,[8],25 µM (active)
same,AC50,[10],25 µM (active)
same,AC50,[11],14.6 µM (active)
same,AC50,[12],3.39 µM (active)
O=C(O)c1ccccc1,outcome,[3],inactive
Cc1nn(C)c(Oc2ccccc2)c1C=NOCc1ccc(C(=O)OC(C)(C)C)cc1,AC50,[3],6.6 µM (active)
O=C(Nc1ccc([N+](=O)[O-])cc1Cl)c1cc(Cl)ccc1O,outcome,[6],inactive
CC(C)(c1ccc(O)cc1)c1ccc(O)cc1,outcome,[5],inactive
same,outcome,[7],inactive
same,AC50,[8],15.4 µM (active)
same,outcome,[10],inactive
same,outcome,[13],inactive
same,outcome,[11],inactive
same,outcome,[14],inactive
same,outcome,[15],inactive
CCCN(CCC)c1c([N+](=O)[O-])cc(C(F)(F)F)c(N)c1[N+](=O)[O-],outcome,[6],inactive
same,outcome,[15],inactive
same,outcome,[16],inactive
same,outcome,[12],inactive
CC(=O)S[C@@H]1CC2=CC(=O)CC[C@]2(C)[C@H]2CC[C@@]3(C)[C@@H](CC[C@@]34CCC(=O)O4)[C@H]12,outcome,[17],inactive
N#CSCSc1nc2ccccc2s1,AC50,[7],10.7 µM (active)
same,outcome,[11],inactive
same,AC50,[1],6.64 µM (active)
same,outcome,[15],inactive
CCNc1nc(N)nc(Cl)n1,outcome,[12],inactive
CCOC(=O)[C@H](C)Oc1ccc(Oc2nc3ccc(Cl)cc3o2)cc1,AC50,[1],9.56 µM (active)
CCOC(=O)c1ccc(O)cc1,outcome,[13],inactive
CCOC(=O)NCCOc1ccc(Oc2ccccc2)cc1,outcome,[18],inactive
c1ccc2[nH]c(-c3cscn3)nc2c1,AC50,[9],25 µM (active)
same,AC50,[8],8.41 µM (active)
same,AC50,[4],4.07 µM (active)
